The values that follow come from PubChem BioAssay (NCATS).

Inconclusive results are not listed. Values without a mark were called inactive. Calls of active or inactive are those of the source. Calls follow the shape of the full dose curve.
% is scaled to controls: 0 for no effect and ±100 for the full control effect; potency is read from the fitted curve at half-maximal effect.

A short description of the experiment: Primary qHTS for inhibitors of SARS-S pseudo-typed particle cell entry (AID 1479145). Also: nearly all actives have a fitted effect of over 45% in size. The conditions noted are these: SARS-S pseudotyped particle cell entry, luciferase reporter; series mostly up to 57.1 µM; activity change, negative = inhibition: at the top concentration.
Turning to `N[C@@H]1CONC1=O`, the “activity change, negative = inhibition” value was -15.3%. Take `COc1cc(C(C)=O)ccc1OCCCN1CCC(c2noc3cc(F)ccc23)CC1`: the Potency was 22.4 µM (active). Turning to `NC(=O)C(c1ccccc1)(c1ccccc1)[C@@H]1CCN(CCc2ccc3c(c2)CCO3)C1`, the “activity change, negative = inhibition” value is -1.37%. On the same count and under the same terms, with `COc1cc2c(c(OC)c1OC)-c1ccc(OC)c(=O)cc1[C@@H](NC(C)=O)CC2` the figure was -3.78%.

For the compound `CC1(C)S[C@@H]2[C@H](NC(=O)C(C(=O)O)c3ccccc3)C(=O)N2[C@H]1C(=O)O` (some centres undefined), the “activity change, negative = inhibition” value is 3.2%. Turning to `Nc1nnc(-c2cccc(Cl)c2Cl)c(N)n1`, the call was inactive. Still for that read-out and setting: with `CC(S)C(=O)NCC(=O)O` (centres undefined) the entry was “inactive”. `CCc1c2c(nc3ccc(OC(=O)N4CCC(N5CCCCC5)CC4)cc13)-c1cc3c(c(=O)n1C2)COC(=O)[C@]3(O)CC`: the “activity change, negative = inhibition” value is -3.29%. With `CC(=O)[C@]1(O)Cc2c(O)c3c(c(O)c2[C@@H](O[C@H]2C[C@H](N)[C@H](O)[C@H](C)O2)C1)C(=O)c1ccccc1C3=O`, the Potency was 8.91 µM (active). Consider `Cc1oncc1C(=O)Nc1ccc(C(F)(F)F)cc1`, for which the call was inactive. As to `Cn1cc[nH]c1=S`, the “activity change, negative = inhibition” value was 4.75%. Consider `C[C@H]1[C@H](NC(=O)/C(=N/OC(C)(C)C(=O)O)c2csc(N)n2)C(=O)N1S(=O)(=O)O` (stereo in doubt), for which the “activity change, negative = inhibition” value is -17.6%. As for `CN1C(CCl)Nc2cc(Cl)c(S(N)(=O)=O)cc2S1(=O)=O` (centres undefined), the outcome was inactive. For the compound `Oc1cn2c(n1)Nc1ccc(Cl)c(Cl)c1C2`, the “activity change, negative = inhibition” value is -16.2% [at 26.4 µM]. As for `COC(=O)C(c1ccccc1Cl)N1CCc2sccc2C1` (centres undefined), the call was inactive. `CC(C)Nc1cccnc1N1CCN(C(=O)c2cc3cc(NS(C)(=O)=O)ccc3[nH]2)CC1`: the “activity change, negative = inhibition” value is -9.62%. For `CN1C[C@H]2c3ccccc3Oc3ccc(Cl)cc3[C@@H]2C1`, the “activity change, negative = inhibition” value was -12.4%. In the case of `C=C(CC)C(=O)c1ccc(OCC(=O)O)c(Cl)c1Cl`, the compound was called inactive. The same measure, in the same setting: with `Cc1[nH]c(=O)c(C#N)cc1-c1ccncc1` the entry was “inactive”. For `CO[C@H]1C=CO[C@@]2(C)Oc3c(C)c(O)c4c(O)c(c(/C=N/N5CCN(C)CC5)c(O)c4c3C2=O)NC(=O)/C(C)=C\C=C[C@H](C)[C@H](O)[C@@H](C)[C@@H](O)[C@@H](C)[C@H](OC(C)=O)[C@@H]1C`, the “activity change, negative = inhibition” value is -12.3%. Still for that read-out and setting: with `CN(C)[C@@H]1C(=O)C(C(N)=O)=C(O)[C@@]2(O)C(=O)C3=C(O)c4c(O)ccc(Cl)c4[C@@H](O)[C@H]3C[C@@H]12` the figure was 0.3%. Still for that read-out and setting: with `CS(=O)(=O)OCCCCOS(C)(=O)=O` the figure was -3.45%. The same measure, in the same setting: with `CC1=C(C(=O)O)N2C(=O)[C@@H](NC(=O)[C@H](N)c3ccccc3)[C@H]2SC1` the figure was -23.1%; with `COc1cc2nc(N3CCN(C(=O)C4CCCO4)CC3)nc(N)c2cc1OC` (centres undefined), -0.713%. In the case of `CCn1cc(C(=O)O)c(=O)c2ccc(C)nc21`, the outcome was inactive. As to `Cc1ccc(-c2cc(C(F)(F)F)nn2-c2ccc(S(N)(=O)=O)cc2)cc1`, the “activity change, negative = inhibition” value was 0.251%. Still for that read-out and setting: with `NC(=Nc1ccccc1)Nc1ccccc1` the figure was -20.7%; with `CC(COc1ccccc1)N(CCCl)Cc1ccccc1` (centres undefined), -3.26%; with `CC(=O)N(O)CCCCCNC(=O)CCC(=O)N(O)CCCCCNC(=O)CCC(=O)N(O)CCCCCN`, -18.1%.

With `COc1ccccc1OCC(O)COC(N)=O` (centres undefined), the “activity change, negative = inhibition” value was 3.07%. For the compound `CC1Cc2ccccc2N1NC(=O)c1ccc(Cl)c(S(N)(=O)=O)c1` (centres undefined), the outcome was inactive. In the case of `CC(C)(C)NC(=O)[C@H]1CC[C@H]2[C@@H]3CC[C@H]4NC(=O)C=C[C@]4(C)[C@H]3CC[C@]12C`, the “activity change, negative = inhibition” value was -17.4%. On to `Cc1ccc(S(=O)(=O)NC(=O)NN2CCCCCC2)cc1`, for which the “activity change, negative = inhibition” value was -25%. On to `CC(C)NCC(O)COc1ccc(CCOCC2CC2)cc1` (centres undefined), for which the “activity change, negative = inhibition” value was -9.34%. On the same count and under the same terms, with `CCCN1C[C@H](CSC)C[C@@H]2c3cccc4[nH]cc(c34)C[C@H]21` the figure was -13.4%; with `CC[C@]1(O)C[C@H]2CN(CCc3c([nH]c4ccccc34)[C@@](C(=O)OC)(c3cc4c(cc3OC)N(C=O)[C@H]3[C@@](O)(C(=O)OC)[C@H](OC(C)=O)[C@]5(CC)C=CCN6CC[C@]43[C@@H]65)C2)C1`, -25.1%. On the same count and under the same terms, with `CC#C[C@]1(O)CC[C@H]2[C@@H]3CCC4=CC(=O)CCC4=C3[C@@H](c3ccc(N(C)C)cc3)C[C@@]21C` the figure was -34.2%. The same measure, in the same setting: with `O=NN(CCCl)C(=O)NCCCl` the figure was 4.19%. As to `O=c1c(O)c(-c2ccc(O)c(O)c2)oc2cc(O)cc(O)c12`, the “activity change, negative = inhibition” value is -29.3%.
